Measurements taken from PubChem BioAssay AID1159580 (chemical genetic matrix, 2015).
Where “and” joins values, the source holds several entries; their conditions need not be identical. Equal entries are not always repeated. The campaign covered roughly 5,500 compounds. About 2,000 (36%) were called active. Roughly 18% stayed inconclusive and do not appear here. Cut-off read from the data, not from the text of the source: active = normalized growth mostly below about 0.91 (no sharp cut-off); inconclusive = no clear call, values can overlap the other calls; inactive = mostly above about 0.92. The list shows a part of the results.

Experiment: chemical genetic growth profiling, strain panel (AID 1159580);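 note: tested at 20 µM; growth read once vehicle control cultures reached saturation at 30 °C; 1 = growth at the plate median or of vehicle wells; lower values mean less growth of the strain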
Settings: S. cerevisiae deletion strains, growth OD

Measured: normalized growth

Cc1onc(-c2ccccc2Cl)c1C(=O)N[C@@H]1C(=O)N2[C@@H]1SC(C)(C)[C@@H]2C(=O)O
inactive: locus YAL013W, strain DEP1, active compounds read low 1.01 | locus YAL021C, strain ccr4, active compounds read low 1.06 | locus YAL026C, strain drs2, active compounds read low 1.02 | locus YAL030W, strain snc1, active compounds read low 1.02 | locus YBL061C, strain skt5, active compounds read low 1.02 | locus YBR009C, strain hhf1, active compounds read low 0.994 | locus YBR021W, strain FUR4, active compounds read low 1.02 | locus YBR023C, strain chs3, active compounds read low 1.03 | locus YBR171W, strain sec66, active compounds read low 1.03 | locus YBR229C, strain ROT2, active compounds read low 1.01 | locus YBR231C, strain swc5, active compounds read low 1.03 | locus YBR279W, strain paf1, active compounds read low 1 | locus YCL011C, strain gbp2, active compounds read low 1.02 | locus YCL016C, strain dcc1, active compounds read low 1.01 | locus YCL029C, strain bik1, active compounds read low 1.05 | locus YCL069W, strain vba3, active compounds read low 1.03 | locus YCR088W, strain abp1, active compounds read low 1.01 | locus YDL005C, strain med2, active compounds read low 1.02 | locus YDL035C, strain GPR1, active compounds read low 1 | locus YDL040C, strain nat1, active compounds read low 1.02 | locus YDL074C, strain BRE1, active compounds read low 1.03 | locus YDL101C, strain DUN1, active compounds read low 1.01 | locus YDL134C, strain PPH21, active compounds read low 1.01 | locus YDL185W, strain tfp1, active compounds read low 1.01 | locus YDL192W, strain arf1, active compounds read low 1.01 | locus YDR001C, strain nth1, active compounds read low 1.04 | locus YDR069C, strain doa4, active compounds read low 1.03 | locus YDR101C, strain arx1, active compounds read low 1.02 | locus YDR137W, strain rgp1, active compounds read low 0.971 | locus YDR150W, strain NUM1, active compounds read low 1 | locus YDR159W, strain sac3, active compounds read low 1 | locus YDR162C, strain NBP2, active compounds read low 1.02 | locus YDR195W, strain ref2 1.03 | locus YDR297W, strain sur2, active compounds read low 1.02 | locus YDR318W, strain mcm21, active compounds read low 1.03 | locus YDR334W, strain swr1, active compounds read low 1 | locus YDR335W, strain msn5, active compounds read low 1.01 | locus YDR388W, active compounds read low 1.02 | locus YDR392W, strain spt3, active compounds read low 0.998 | locus YDR502C, strain sam2, active compounds read low 1.02 | locus YEL003W, strain gim4, active compounds read low 1.02 | locus YEL037C, strain rad23, active compounds read low 1.02 | locus YEL061C, strain CIN8 (second series), active compounds read low 1.02 | locus YEL061C, strain CIN8, active compounds read low 1.01 | locus YER015W, strain faa2, active compounds read low 1.02 | locus YER016W, strain bim1, active compounds read low 0.994 | locus YER110C, active compounds read low 1.01 | locus YER111C, strain swi4, active compounds read low 1.03 | locus YER155C, strain BEM2 (second series), active compounds read low 1.06 | locus YER155C, strain BEM2, active compounds read low 1.01 | locus YER167W, strain BCK2, active compounds read low 1.01 | locus YFR010W, strain ubp6, active compounds read low 1.02 | locus YGL078C, strain dbp3, active compounds read low 1.02 | locus YGL086W, strain mad1, active compounds read low 1.01 | locus YGL167C, strain pmr1, active compounds read low 1.03 | locus YGL173C, strain kem1, active compounds read low 1.01 | locus YGL227W, strain vid30, active compounds read low 1.01 | locus YGL240W, strain doc1, active compounds read low 1.02 | locus YGL248W, strain PDE1, active compounds read low 1.02 | locus YGL253W, strain hxk2, active compounds read low 1.02 | locus YGR078C, strain PAC10, active compounds read low 1.01 | locus YGR135W, strain pre9, active compounds read low 1.03 | locus YGR229C, strain SMI1, active compounds read low 1.02 | locus YGR252W, strain gcn5, active compounds read low 1.05 | locus YHR013C, strain ard1, active compounds read low 1.04 | locus YHR027C, strain rpn1, active compounds read low 1.02 | locus YHR030C, strain SLT2, active compounds read low 1.01 and 1 | locus YHR079C, strain IRE1 (second series), active compounds read low 1.02 | locus YHR079C, strain IRE1, active compounds read low 1 | locus YHR094C, strain hxt1, active compounds read low 1.02 | locus YHR129C, strain ARP1, active compounds read low 1.01 | locus YHR142W, strain chs7, active compounds read low 1.02 | locus YHR200W, strain rpn10, active compounds read low 1.03 | locus YIL066C, strain RNR3, active compounds read low 1.01 | locus YIL073C, strain SPO22, active compounds read low 1.06 | locus YIL125W, strain kgd1, active compounds read low 1.03 | locus YIR030C, strain dcg1, active compounds read low 1.02 | locus YJL092W, strain hpr5, active compounds read low 1.03 | locus YJL095W, strain BCK1 (second series), active compounds read low 1.02 | locus YJL095W, strain BCK1, active compounds read low 1.02 and 0.998 | locus YJL115W, strain asf1, active compounds read low 1.01 | locus YJL129C, strain trk1, active compounds read low 1.05 | locus YJL134W, strain LCB3, active compounds read low 1 | locus YJL154C, strain vps35, active compounds read low 1.03 | locus YJL164C, strain tpk1, active compounds read low 1.01 | locus YJL166W, strain qcr8, active compounds read low 1.03 | locus YJL168C, strain set2, active compounds read low 1.02 | locus YJL187C, strain SWE1 (second series), active compounds read low 1.02 | locus YJL187C, strain SWE1, active compounds read low 1.01 | locus YJR043C, strain POL32, active compounds read low 0.995
